{
  "source": "PubChem BioAssay AID1851",
  "about": "(National Center for Advancing Translational Sciences (NCATS), 2009)",
  "note": "In all, about 16,000 compounds went through this assay and about 5,700 (36%) were called active. Inconclusive results (about 24%) are left out. The list shows a part of the results. Values without a mark were called inactive. The call rests on the fitted dose curve; in most records, active means well fitted curve in the direction sought with a large enough effect; inconclusive means small, poorly fitted or top-dose-only effect, or effect the other way; inactive means no such curve, though single readings can be large or run the other way. On the % scale 0 is the no-effect control and ±100 the full control effect.",
  "data": [
    {"molecular_target": "Cytochrome P450 1A2 (Homo sapiens) (UniProt P05177)", "sequence (P05177 whole entry, looked up)": "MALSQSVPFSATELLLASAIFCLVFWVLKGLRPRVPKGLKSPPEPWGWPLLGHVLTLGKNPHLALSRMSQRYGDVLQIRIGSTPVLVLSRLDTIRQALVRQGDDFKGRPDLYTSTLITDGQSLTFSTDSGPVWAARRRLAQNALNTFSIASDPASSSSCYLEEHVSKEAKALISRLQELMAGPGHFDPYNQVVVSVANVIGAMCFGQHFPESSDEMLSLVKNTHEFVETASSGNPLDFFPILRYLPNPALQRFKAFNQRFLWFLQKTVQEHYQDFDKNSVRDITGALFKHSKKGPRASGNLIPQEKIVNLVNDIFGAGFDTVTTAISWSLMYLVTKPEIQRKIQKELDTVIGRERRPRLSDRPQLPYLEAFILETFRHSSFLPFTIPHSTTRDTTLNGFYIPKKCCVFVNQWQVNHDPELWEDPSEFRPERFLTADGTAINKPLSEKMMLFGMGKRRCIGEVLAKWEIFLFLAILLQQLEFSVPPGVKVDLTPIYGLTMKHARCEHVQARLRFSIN", "experiment": "Cytochrome panel assay with activity outcomes", "details": "recombinant CYP, pro-luciferin dealkylation, luminescence, p450-cyp1a2; series mostly up to 57.1 µM; activity, negative = inhibition: at the top concentration", "values": [
      {"smiles": "COc1ccc(S(=O)(=O)N2CCc3ccccc3C2)cc1OC", "activity, negative = inhibition": "-29.1%"},
      {"smiles": "CNc1nc(-c2ccccc2OC)nc2ccccc12", "AC50": "0.398 µM (active)"},
      {"smiles": "O=C(O)[C@@H]1C[C@@H](C(=O)O)N1", "AC50": "31.6 µM (active)"},
      {"smiles": "CCOc1ccc(-n2c(SCC(=O)Nc3ccc(OC)cc3)nc3c(c2=O)SCC3)cc1", "activity, negative = inhibition": "-13.7%"},
      {"smiles": "CCOC(=O)C(=CNc1ncccc1C)C(=O)OCC", "AC50": "1.12 µM (active)"},
      {"smiles": "COc1cccc(Cn2c(=O)c(-c3cccs3)nc3cncnc32)c1", "AC50": "5.01 µM (active)"},
      {"smiles": "Cc1cc(NC(=O)C2CCCC2)n(-c2nc3ccccc3[nH]2)n1", "AC50": "2.82 µM (active)"},
      {"smiles": "Fc1ccc(NC(=S)NCCc2ccccc2)c(F)c1F", "AC50": "5.62 µM (active)"},
      {"smiles": "CC(=O)NCCNc1nc(-c2ccccc2C(F)(F)F)nc2ccccc12", "AC50": "15.8 µM (active)"},
      {"smiles": "CCc1cc2c(nc1CC)CCN(CC/C(C)=N/OC[C@@H](O)COCc1ccco1)C2", "activity, negative = inhibition": "-8.65% [at 11.4 µM]"},
      {"smiles": "O=C(/C=C/c1cc2c(cc1Br)OCO2)NCc1ccc(Cl)cc1", "AC50": "1.58 µM (active)"},
      {"smiles": "COCC(=O)N1CCC2(CC1)CN(C(c1ccccc1)c1ccccc1)C2", "activity, negative = inhibition": "-6.23%"},
      {"smiles": "COc1ccc2nc(SCC(=O)Nc3ccc4c(c3)OCCO4)[nH]c2c1", "AC50": "5.62 µM (active)"},
      {"smiles": "CC(C)(C)n1nc2c(c1NC(=O)c1ccc(S(=O)(=O)N3CCCCC3)cc1)CS(=O)C2", "note": "(stereo not given)", "activity, negative = inhibition": "-29.6%"},
      {"smiles": "Cn1c(SCc2nc3ccccc3n2CCO)nc2ccccc21", "AC50": "10 µM (active)"},
      {"smiles": "COc1ccccc1-c1nc(NCc2ccccc2)c2ccccc2n1", "AC50": "0.398 µM (active)"},
      {"smiles": "COc1cccc([C@H]2Oc3ccc(OC)cc3/C(=N\\OC[C@@H](O)[C@@H]3O[C@@H]4OC(C)(C)O[C@@H]4[C@H]3O)[C@@H]2O)c1", "activity, negative = inhibition": "-8.99% [at 11.4 µM]"},
      {"smiles": "C[C@@H]1C[C@H](C)CN(S(=O)(=O)c2cc(Cl)c(Oc3ccc([N+](=O)[O-])cc3Cl)c(Cl)c2)C1", "activity, negative = inhibition": "-15.8% [at 11.4 µM]"},
      {"smiles": "OCCN(C=NC1=NN(c2cccc(C(F)(F)F)c2)CC1)CCO", "AC50": "2.82 µM (active)"},
      {"smiles": "N/N=C1/CC(=O)NC(=O)N1", "AC50": "0.631 µM (active)"},
      {"smiles": "Clc1ccccc1-c1nc(NCc2cccs2)c2ccccc2n1", "AC50": "1 µM (active)"},
      {"smiles": "O=[N+]([O-])c1ccc(/C=N/N/C(=N/c2ccccn2)c2ccccn2)cc1", "AC50": "12.6 µM (active)"},
      {"smiles": "O=C(CSc1nnc(-c2ccncc2)n1Cc1ccccc1)Nc1nccs1", "AC50": "11.2 µM (active)"},
      {"smiles": "CN(C)C(=O)c1ccc(-c2nccc(N(C)Cc3ccco3)n2)cc1", "AC50": "12.6 µM (active)"},
      {"smiles": "CN1CCCC1CCNC1C2CC3CC(C2)CC1C3", "note": "(stereo not given)", "activity, negative = inhibition": "-4.97%"},
      {"smiles": "Cc1cccc(C(=O)O/N=C(\\N)c2cccc([N+](=O)[O-])c2)c1", "AC50": "2.51 µM (active)"},
      {"smiles": "CCC(C#CCN1CCCCC1)(CC)OCCC#N", "activity, negative = inhibition": "-28.1%"},
      {"smiles": "CN(C)CCNC(=O)c1cc(Br)ccc1Cl", "AC50": "11.2 µM (active)"},
      {"smiles": "Cc1ccc(S(=O)(=O)N2CCN(C(=O)c3ccccc3)C2C(C)C)cc1", "note": "(stereo not given)", "activity, negative = inhibition": "-9.28%"},
      {"smiles": "CN1CCN(c2ncc3ncc(=O)n(C[C@H]4CCCO4)c3n2)CC1", "AC50": "10 µM (active)"},
      {"smiles": "COc1cccc(-c2cncnc2NCc2ccccc2)c1", "AC50": "5.01 µM (active)"},
      {"smiles": "Oc1c(Cl)cc(CN(Cc2cc(Cl)c(O)c(Cl)c2)C2CCCCC2)cc1Cl", "activity, negative = inhibition": "11.3% [at 2.29 µM]"},
      {"smiles": "CCCCN1C(=O)C(NC(=O)c2cccnc2)(C(F)(F)F)C2=C1CC(C)(C)CC2=O", "note": "(stereo not given)", "activity, negative = inhibition": "3.24%"},
      {"smiles": "Cc1cccc(C(=O)NC(=S)N2CCN(C)CC2)c1", "activity, negative = inhibition": "-21.4%"},
      {"smiles": "O=c1cnc2cnc(Nc3ccccc3)nc2n1C[C@H]1CCCO1", "AC50": "0.794 µM (active)"},
      {"smiles": "CCNc1ncc2ncc(=O)n(C[C@H]3CCCO3)c2n1", "AC50": "10 µM (active)"},
      {"smiles": "C=CCN=C1CC(C)(C)CC(=O)/C1=C(\\O)c1ccccc1", "activity, negative = inhibition": "3.8%"},
      {"smiles": "COc1cccc(C2C(C(=O)c3cc4ccccc4o3)=C(O)C(=O)N2c2cc(C)on2)c1OC", "note": "(stereo not given)", "activity, negative = inhibition": "-22.3%"},
      {"smiles": "N#Cc1nc(-c2ccc(F)cc2)oc1N1CCCC1", "AC50": "0.178 µM (active)"},
      {"smiles": "COc1ccc(Oc2ncc3nc(C)c(=O)n(-c4ccc(OC)cc4)c3n2)cc1", "AC50": "15.8 µM (active)"},
      {"smiles": "CCOC(=O)c1nn(-c2ccccc2)c(-c2ccccc2)c1C(=O)c1ccccc1", "activity, negative = inhibition": "-14.5%"},
      {"smiles": "COc1cc(-c2[o+]c3cc(O)cc(O)c3cc2O)cc(O)c1O", "activity, negative = inhibition": "-19.9% [at 2.29 µM]"},
      {"smiles": "O[C@H](CNc1ccccn1)c1ccccc1", "activity, negative = inhibition": "-29.6% [at 11.4 µM]"},
      {"smiles": "COc1ccccc1-c1nc(NCc2cccnc2)c2ccccc2n1", "AC50": "0.794 µM (active)"},
      {"smiles": "COc1ccccc1-c1ccc2ncnc(NCc3cccnc3)c2c1", "AC50": "0.794 µM (active)"},
      {"smiles": "Cc1cc2ccccn2c1C(=O)c1ccc(Cl)cc1", "AC50": "3.16 µM (active)"},
      {"smiles": "CC(C)(C)NS(=O)(=O)c1ccc(NS(=O)(=O)c2ccc(F)cc2)cc1", "activity, negative = inhibition": "8.66%"},
      {"smiles": "COC(=O)C1=C(C)N=C2SC(C)C(=O)N2C1/C=C/c1ccccc1", "note": "(stereo not given)", "activity, negative = inhibition": "-17.6%"},
      {"smiles": "CN(C)CC(O)COc1cccc(OCC(O)CN(C)C)c1", "note": "(stereo not given)", "activity, negative = inhibition": "-1.71%"},
      {"smiles": "CC[C@H](CN(C)C)C(=O)c1ccco1", "activity, negative = inhibition": "-9.05% [at 11.4 µM]"},
      {"smiles": "Cc1ccc(C(=O)NCC2CCCO2)cc1N1CCCC1=O", "note": "(stereo not given)", "activity, negative = inhibition": "-17.5%"},
      {"smiles": "O=C(O)CC(O)C(=O)O", "note": "(stereo not given)", "activity, negative = inhibition": "-6.27%"},
      {"smiles": "CCCn1c(=O)c2[nH]c(-c3ccc(OCC(=O)NCCN)cc3)nc2n(CCC)c1=O", "AC50": "inactive"},
      {"smiles": "COc1ccccc1-c1nc(NCc2cccs2)c2ccccc2n1", "AC50": "0.631 µM (active)"},
      {"smiles": "CCc1cc2c(=O)c(-c3nc4ccccc4[nH]3)coc2cc1OC(=O)N1CCOCC1", "activity, negative = inhibition": "-29.4%"},
      {"smiles": "CCOC(=O)c1cc2c(=O)n3ccccc3nc2n(CCOC)c1=NC(=O)C(C)(C)C", "AC50": "3.16 µM (active)"},
      {"smiles": "NC(=O)C[C@H](NC(=O)Cc1ccc(O)cc1O)C(=O)O", "activity, negative = inhibition": "5.5%"},
      {"smiles": "COc1ccc(/C=C2\\CCCC3C2=NN(C(=O)c2ccco2)C3c2ccc(OC)c(OC)c2)cc1OC", "note": "(stereo not given)", "activity, negative = inhibition": "-17.7%"},
      {"smiles": "COC(=O)[C@@H]1CC[C@H](C)[C@@H](c2ccc(C)cc2)N1C(=O)c1ccc(/C=N\\O[C@@H]2O[C@H](COC(C)=O)[C@H](OC(C)=O)[C@H](OC(C)=O)[C@H]2OC(C)=O)cc1", "activity, negative = inhibition": "-1.33% [at 11.4 µM]"},
      {"smiles": "COc1nc(N)nc2c1ncn2[C@@H]1C[C@H](O)[C@@H](CO)O1", "activity, negative = inhibition": "-7.83% [at 11.4 µM]"}
    ]}
  ]
}
